This passage reports max dye-equivalent concentration and outcome results from PubChem BioAssay AID589 (National Center for Advancing Translational Sciences (NCATS), 2007).

Molecules are shown by their SMILES. About 6,200 (11%) of roughly 59,000 compounds were called active. Roughly 9% stayed inconclusive and do not appear here. No stated cut-off is given here; in the data, active means max dye-equivalent concentration above about 10 nM; inconclusive means mostly about 1.1 nM to 9.6 nM; inactive means weaker than that. The sample as a whole holds a higher share of actives than the screen did. The source holds several records for some structures; these can differ, active in one and inactive in another.

A short description of the test: qHTS Assay for Spectroscopic Profiling in 4-MU Spectral Region. To be noted: compound autofluorescence, 340/450 nm, 4-MU equivalents; active compounds read high. The method, boiled down:
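Intrinsic fluorescence at 340/450 nm (ex/em) was read after 15 min at room temperature in pH 8.0, 100 mM Tris. Each compound concentration expressed as 4-MU-equivalent concentration from a six-point 4-MU standard series on each plate.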
For orientation: qHTS replaces the single test concentration by a dilution series.
With `O=C(COC(=O)C12CC3CC(CC(C3)C1)C2)NCc1ccco1`, the max dye-equivalent concentration was 23 nM (active).
On the same count and under the same terms, in the case of `CCOC(=O)C1CCN(C(=O)C2CCN(S(=O)(=O)CC)CC2)CC1` it was “inactive”; in that of `CCN(CC(=O)NCc1cccs1)c1nnnn1-c1ccccc1`, “inactive”.
Still for that read-out and setting: in the case of `CCCc1cc(=O)oc2c(C)c(O)c(CN3CCCCC3)cc12` it was 7800 nM (active).
As for `CCNC(=O)c1c(O)c2cccc3c2n(c1=O)CC3`, the max dye-equivalent concentration was 17 nM (active).
Same read-out and setting: in the case of `COc1ccccc1N1CCN(C(=O)c2ccc(S(=O)(=O)N3CCCCC3)cc2)CC1` it was “inactive”; in that of `Cc1ccc(C)c(NC(=O)C2CC(=O)N(C(C)C)C2)c1` (stereo unspecified), “inactive”; in that of `CCCC(=O)Nc1ccc2c(c1)nc1n2CCSC1`, “inactive”.
The same measure, in the same setting: the figure for `CCOc1ccc2[nH]c(=O)c(CN(CCCO)C(C)=O)cc2c1` is 300 nM (active); for `CCOc1ccc2nc(NCCNS(=O)(=O)c3ccccc3)c(C#N)cc2c1` it is 110 nM (active); for `COc1ccc(OCC(=O)OCCN(C)C)cc1` it is “inactive”.
Take `COc1ccc2oc(=O)c(C(=O)O)cc2c1`: the max dye-equivalent concentration entry was “inactive”.
`Cc1ccc(C(=O)N2CCCCCC2)cc1Br`: the max dye-equivalent concentration result is “inactive”.
Consider `COCCCNC(=O)c1ccc(CNS(=O)(=O)c2ccc(NC(C)=O)cc2)cc1`, for which the max dye-equivalent concentration entry is “inactive”.
For the compound `COCCNC(=O)CSc1nc2c(n1-c1ccccc1)CCCC2`, the max dye-equivalent concentration entry is “inactive”.
Same read-out and setting: in the case of `CCCC[C@H]1C(=O)N(c2ccccc2)N(c2ccc(O)cc2)C1=O` it was “inactive”.
On the same count and under the same terms, the entry for `CC(=O)Nc1ccc(S(=O)(=O)Nc2cccc(NC(=O)C(C)(C)C)c2)cc1` is “inactive”; for `O=C(Oc1ccc(-c2nc(-c3ccccn3)no2)cc1)c1ccccc1` it is “inactive”; for `CCCOc1cccc(C(=O)Nc2nnn(CCC)n2)c1` it is “inactive”.
`COCCN(C(=O)CCC(=O)Nc1ccccn1)C(C(=O)NCCC(C)C)c1ccc(OC)cc1` (stereo unspecified): the max dye-equivalent concentration entry is “inactive”.
The same measure, in the same setting: in the case of `CC(C)CNS(=O)(=O)c1ccc(OCC(=O)Nc2ccc3c(c2)OCO3)c(Cl)c1` it was “inactive”; in that of `CCOc1cc(S(=O)(=O)NCc2ccc3c(c2)OCO3)ccc1F`, “inactive”.
Same read-out and setting: in the case of `COCCn1c(=O)c(-c2cccs2)nc2cnc(N3CCN(C)CC3)nc21` it was 14 nM (active); in that of `CCOC(=O)CSc1nnc(-c2ccco2)n1C`, “inactive”.
Same read-out and setting: the entry for `CCOC(=O)N1CCN(CC(=O)c2c(C)[nH]c3ccccc23)CC1` is “inactive”; for `COC(=O)C1=C(N)Oc2cc(C)oc(=O)c2C1c1cccnc1` (stereo unspecified) it is “inactive”.
In the case of `Cc1ccccc1CSc1nnc(-c2ccccn2)n1N`, the max dye-equivalent concentration entry is “inactive”.
On the same count and under the same terms, the entry for `Cc1ccc(Oc2nc3ccccc3n3c(C)nnc23)cc1` is “inactive”.
Same read-out and setting: the figure for `COc1ccc(CNC(=O)c2cc3c(=O)n4ccccc4nc3n(CC3CCCO3)c2=N)cc1` (stereo unspecified) is 270 nM (active).
Turning to `O=C(CSc1nnc(-c2ccoc2)o1)N1CCOCC1`, the max dye-equivalent concentration result was “inactive”.
The same measure, in the same setting: the figure for `CC[C@@H]1Cc2cc(O)ccc2C2=C1c1ccc(O)cc1C[C@H]2CC` is 270 nM (active).
The same measure, in the same setting: in the case of `CCCCCOC(=O)C1=C(C)Nc2nnnn2C1c1ccc(OC)c(OC)c1OC` (stereo unspecified) it was “inactive”; in that of `CCCCNc1nc2c(c(=O)[nH]c(=O)n2C)n1CCOc1ccccc1`, “inactive”; in that of `Cn1cnc2c1c(=O)n(Cc1c(Cl)cccc1Cl)c(=O)n2C`, “inactive”.
With `CCN(CC(=O)Nc1ccc2c(c1)OCCO2)Cc1cc(=O)oc2cc(C)c(C)cc12`, the max dye-equivalent concentration entry was “inactive”.
Same read-out and setting: the entry for `CCOc1ccc(CNC(=O)C2CCC(=O)N2C2CCCC2)cc1OC` (stereo unspecified) is “inactive”.
Turning to `CCN(CC)CCNC(=O)c1cc(S(C)(=O)=O)ccc1OC`, the max dye-equivalent concentration is 10 nM (active) and the outcome was inactive.
With `O=c1[nH]c(=O)n(Cc2ccco2)c2c1C(C(F)(F)F)(C(F)(F)F)N=C(c1ccco1)N2`, the max dye-equivalent concentration is 18 nM (active).
Turning to `COc1ccc(CCn2c(NCCCN3CCOCC3)nc3c2c(=O)[nH]c(=O)n3C)cc1`, the max dye-equivalent concentration entry is “inactive”.
On the same count and under the same terms, in the case of `Cc1ccccc1-n1c(SCC(=O)NCc2cccs2)nnc1-c1ccncc1` it was “inactive”; in that of `COC(=O)c1cnn2c(C(F)(F)F)cc(-c3ccco3)nc12`, 970 nM (active); in that of `NC(=S)c1ccc(C(N)=S)o1`, “inactive”.
On the same count and under the same terms, in the case of `CCCSC1=C(C#N)C(c2ccccc2C)C(C(=O)OC)C(=O)N1` (stereo unspecified) it was “inactive”.
Take `C[C@]1(O)CC[C@H]2[C@H]3CC=C4N5CCN=C5CC[C@@]4(C)[C@H]3CC[C@@]21C`: the max dye-equivalent concentration result was “inactive”.
Same read-out and setting: the entry for `CCOC(=O)N1CCN(C(=O)CNC(=O)Cc2ccc(Cl)cc2)CC1` is “inactive”; for `COc1ccc(NC(=O)c2c(C)oc3c2CCCC3)cc1` it is “inactive”.
On the same count and under the same terms, the figure for `CCN(CC)CCN1C(=O)C(=O)/C(=C(/O)c2ccc(OC)c(OC)c2)C1c1ccccn1` (stereo unspecified) is 33 nM (active); for `CCCc1nc(-c2ccccc2O)n(-c2ccccc2)n1` it is “inactive”; for `CCn1c(NCCc2ccc(OC)c(OC)c2)nc2c1c(=O)n(C)c(=O)n2C` it is “inactive”.
As for `O=C(CN1CCN(c2nc(-c3ccccc3)cs2)CC1)NCc1ccc2c(c1)OCO2`, the max dye-equivalent concentration result is “inactive”.
Still for that read-out and setting: in the case of `COC(=O)CNS(=O)(=O)c1ccc(Cc2ccc(S(=O)(=O)NCC(=O)OC)cc2)cc1` it was “inactive”.
In the case of `CCn1c(SCC(=O)c2ccc(Cl)s2)nnc1-c1cccs1`, the max dye-equivalent concentration entry is “inactive”.
Same read-out and setting: in the case of `COCCn1c(CN2CCC(Cc3ccccc3)CC2)nc2c1c(=O)n(C)c(=O)n2C` it was “inactive”; in that of `Cn1c2c(c(=O)n(C)c1=O)C(c1ccc(O)cc1)Nc1ccccc1O2` (stereo unspecified), “inactive”; in that of `O=C(c1csnn1)N1CCC[C@@]2(CCN(Cc3nccs3)C2)C1`, “inactive”.
